Experimental data taken from PubChem BioAssay (NCATS).
Results filed as inconclusive are left out. Active and inactive are the calls of the source. The call rests on the fitted dose curve; in most records, active means well fitted curve in the direction sought with a large enough effect; inconclusive means small, poorly fitted or top-dose-only effect, or another doubt; inactive means no such curve, though single readings can be large; an effect the other way counts as inactive or inconclusive.

Tests used:
[1] = Quantitative High-Throughput drug screen in 47 multiple myeloma cell lines against the NCATS MIPE library collection: JIM3_ECACC cell viability assay (AID 1918963; further: nearly all actives have a fitted effect of over 35% in size)
Method in brief: (§1)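 Approved and investigational drugs from MIPE 4.0 were added by pin tool to 500 cells per well. After 48 hours at 37C, ATP-based CellTiter-Glo luminescence indicated remaining viability.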

[2] = Quantitative High-Throughput drug screen in 47 multiple myeloma cell lines against the NCATS MIPE library collection: JIM1_ECACC cell viability assay (AID 1918964)
Method in brief: (§2)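 CellTiter-Glo ATP luminescence gave viability after 48 h compound treatment at 37C of 500 multiple myeloma cells per well. Normalisation used DMSO-only wells as 100% and media-only wells as 0% viability; primary qHTS of approved and investigational drugs.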

[3] = Quantitative High-Throughput drug screen in 47 multiple myeloma cell lines against the NCATS MIPE library collection: INA6_PLB cell viability assay (AID 1918965; further: nearly all actives have a fitted effect of over 55% in size)
Method in brief: (§3)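 Inhibition of cell viability is measured here. Each line was plated at 500 cells per well, treated with MIPE 4.0 drugs, kept 48 hours at 37C, then assayed for ATP content by CellTiter-Glo luminescence.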

[4] = Quantitative High-Throughput drug screen in 47 multiple myeloma cell lines against the NCATS MIPE library collection: JJN3_DSMZ cell viability assay (AID 1918966; further: nearly all actives have a fitted effect of over 50% in size)
Method in brief: as §2

[5] = Quantitative High-Throughput drug screen in 47 multiple myeloma cell lines against the NCATS MIPE library collection: H1112_PLB cell viability assay (AID 1918967; further: nearly all actives have a fitted effect of over 30% in size)
Method in brief: as §2

[6] = Quantitative High-Throughput drug screen in 47 multiple myeloma cell lines against the NCATS MIPE library collection: Karpas25_ECACC cell viability assay (AID 1918968; further: nearly all actives have a fitted effect of over 35% in size)
Method in brief: as §2

[7] = Quantitative High-Throughput drug screen in 47 multiple myeloma cell lines against the NCATS MIPE library collection: KMS27_JCRB cell viability assay (AID 1918970); further: nearly all actives have a fitted effect of over 30% in size
Method in brief: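 Viability inhibition screen, 48 h compound exposure, luminescent ATP read-out.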

[8] = Quantitative High-Throughput drug screen in 47 multiple myeloma cell lines against the NCATS MIPE library collection: KMS12BM_JCRB cell viability assay (AID 1918971); further: nearly all actives have a fitted effect of over 35% in size
Method in brief: as §1

[9] = Quantitative High-Throughput drug screen in 47 multiple myeloma cell lines against the NCATS MIPE library collection: KMS21BM_JCRB cell viability assay (AID 1918974); settings: ATP luminescence, 48 h; viability: at 45.8 µM (top of the series) unless noted
Method in brief: as §2

[10] = Quantitative High-Throughput drug screen in 47 multiple myeloma cell lines against the NCATS MIPE library collection: KMS26_JCRB cell viability assay (AID 1918975); further: nearly all actives have a fitted effect of over 45% in size
Method in brief: as §1

[11] = Quantitative High-Throughput drug screen in 47 multiple myeloma cell lines against the NCATS MIPE library collection: MMM1_PLB cell viability assay (AID 1918976); further: nearly all actives have a fitted effect of over 35% in size
Method in brief: (§4)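 ATP-based luminescence (CellTiter-Glo, 5 min RT incubation) quantified surviving cells following two days' treatment with MIPE 4.0 agents at 37 °C, 5% CO2.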

[12] = Quantitative High-Throughput drug screen in 47 multiple myeloma cell lines against the NCATS MIPE library collection: NCIH929_DSMZ cell viability assay (AID 1918978); further: nearly all actives have a fitted effect of over 35% in size
Method in brief: as §4

[13] = Quantitative High-Throughput drug screen in 47 multiple myeloma cell lines against the NCATS MIPE library collection: MM1R_ATCC cell viability assay (AID 1918981); further: nearly all actives have a fitted effect of over 35% in size
Method in brief: as §4

[14] = Quantitative High-Throughput drug screen in 47 multiple myeloma cell lines against the NCATS MIPE library collection: LP1_DSMZ cell viability assay (AID 1918982); further: nearly all actives have a fitted effect of over 35% in size
Method in brief: as §4

[15] = Quantitative High-Throughput drug screen in 47 multiple myeloma cell lines against the NCATS MIPE library collection: KMS12PE_JCRB cell viability assay (AID 1918972); further: nearly all actives have a fitted effect of over 30% in size
Method in brief: as §3

[16] = Quantitative High-Throughput drug screen in 47 multiple myeloma cell lines against the NCATS MIPE library collection: KMS20_JCRB cell viability assay (AID 1918973); further: nearly all actives have a fitted effect of over 45% in size
Method in brief: as §2

[17] = Quantitative High-Throughput drug screen in 47 multiple myeloma cell lines against the NCATS MIPE library collection: MOLP8_DSMZ cell viability assay (AID 1918977); further: nearly all actives have a fitted effect of over 45% in size
Method in brief: as §4

[18] = Quantitative High-Throughput drug screen in 47 multiple myeloma cell lines against the NCATS MIPE library collection: MM1S_ATCC cell viability assay (AID 1918980); further: nearly all actives have a fitted effect of over 45% in size
Method in brief: as §4

[19] = Quantitative High-Throughput drug screen in 47 multiple myeloma cell lines against the NCATS MIPE library collection: OCIMY1_PLB cell viability assay (AID 1918979); further: nearly all actives have a fitted effect of over 35% in size
Method in brief: as §4

Measured: Potency
Potency means the concentration at half of the fitted maximal effect.

COc1cc2ncn(-c3cc(OCc4ccccc4C(F)(F)F)c(C(N)=O)s3)c2cc1OC
active: [1] 0.469 µM | [2] 0.296 µM | [3] 1.18 µM | [4] 16.6 µM | [5] 7.43 µM | [6] 13.2 µM | [7] 0.132 µM | [8] 0.833 µM | [9] 1.32 µM | [10] 18.7 µM | [11] 20.9 µM | [12] 7.43 µM | [13] 18.7 µM | [14] 0.935 µM

CN1c2cc(O)c(N=NC(N)=O)cc2CC1S(=O)(=O)O (stereo not drawn)
not listed: [4] | [5] | [8] | [9] | [11] | [14] | [18] | [19]
inactive: all other assays above

Cn1cncc1[C@@](N)(c1ccc(Cl)cc1)c1ccc2c(c1)c(-c1cccc(Cl)c1)cc(=O)n2C
active: [1] 16.6 µM | [2] 0.935 µM | [3] 4.69 µM | [4] 8.33 µM | [6] 4.18 µM | [7] 7.43 µM | [8] 14.8 µM | [15] 3.32 µM | [16] 11.8 µM | [9] 16.6 µM | [11] 14.8 µM | [17] 7.43 µM | [12] 5.26 µM | [18] 6.62 µM | [13] 23.5 µM

Cc1cc(Nc2cc(CN3CCOCC3)c3nc(C)c(Cc4ccc(Cl)cc4F)n3n2)n[nH]1
active: [1] 4.69 µM | [2] 0.418 µM | [3] 2.35 µM | [5] 23.5 µM | [6] 20.9 µM | [8] 5.26 µM | [16] 5.26 µM | [11] 14.8 µM | [17] 20.9 µM | [12] 26.4 µM | [18] 20.9 µM | [13] 18.7 µM

COc1ccc(C=Cc2cc(OC)c(OC)c(OC)c2)cc1O
not listed: [4] | [5] | [8] | [10] | [13] | [16] | [17] | [18]
inactive: all other assays above

CCCNC(=O)Nc1ccc(Oc2ncnc3cc(OC)c(OC)cc23)cc1Cl
active: [11] 1.66 µM | [18] 20.9 µM
not listed: [8] | [9] | [10] | [12] | [16]
inactive: all other assays above

Cc1c(C)n(Cc2ccc(-c3ccccc3C(=O)O)cc2)c2ccc(C(=O)N[C@@H](C)c3ccc([N+](=O)[O-])cc3)cc12
active: [1] 13.2 µM | [2] 0.0935 µM | [3] 18.7 µM | [6] 5.26 µM | [7] 0.0833 µM | [16] 11.8 µM | [9] 0.148 µM | [12] 26.4 µM | [18] 5.26 µM
inactive: [14]

Cc1cc(Nc2nc(N[C@@H](C)c3ccc(F)cc3)c(C#N)cc2F)n[nH]1
active: [1] 3.72 µM | [2] 0.296 µM | [3] 0.372 µM | [5] 16.6 µM | [6] 1.48 µM | [7] 0.935 µM | [16] 5.26 µM | [10] 8.33 µM | [11] 6.62 µM | [12] 13.2 µM | [18] 20.9 µM | [13] 3.32 µM

COc1cc(C(=O)NS(=O)(=O)c2ccccc2C)ccc1Cc1cn(C)c2ccc(NC(=O)OC3CCCC3)cc12
inactive: [2]
active: [1] 16.6 µM | [3] 10.5 µM | [5] 20.9 µM | [6] 8.33 µM | [8] 26.4 µM | [16] 6.62 µM | [10] 16.6 µM | [17] 18.7 µM | [12] 18.7 µM | [13] 14.8 µM | [14] 20.9 µM

CNC(=O)CN1CCC(Oc2cc3c(Nc4cccc(Cl)c4F)ncnc3cc2OC)CC1
active: [1] 0.0332 µM | [2] 0.001 µM | [3] 0.0235 µM | [6] 0.0187 µM | [7] 0.001 µM | [8] 0.0187 µM | [16] 0.0418 µM | [12] 0.059 µM | [18] 0.0105 µM

C[C@@H]1COC(Nc2ccc3ncnc(Nc4ccc(OCc5nccs5)c(Cl)c4)c3c2)=N1
active: [1] 2.35 µM | [2] 13.2 µM | [3] 4.69 µM | [6] 2.64 µM | [7] 9.35 µM | [8] 14.8 µM | [15] 16.6 µM | [10] 20.9 µM | [12] 3.32 µM | [18] 4.18 µM | [14] 26.4 µM

O=C(O)CO.[NH2-].[NH2-].[Pt+2]
inactive: [1] | [2] | [4] | [5] | [6] | [8] | [15] | [10] | [19] | [14]

CN(c1ncccc1CNc1nc(Nc2ccc3c(c2)CC(=O)N3)ncc1C(F)(F)F)S(C)(=O)=O
active: [1] 5.9 µM | [2] 3.32 µM | [3] 2.64 µM | [4] 2.64 µM | [6] 3.32 µM | [7] 2.64 µM | [8] 9.35 µM | [15] 8.33 µM | [16] 3.32 µM | [10] 7.43 µM | [11] 7.43 µM | [17] 4.18 µM | [12] 2.96 µM | [19] 13.2 µM | [18] 6.62 µM | [13] 6.62 µM | [14] 8.33 µM
